Screens: PubChem, several laboratories
KKLEB tox – cytotoxicity in KKLEB CF airway cells, primary screen, cytotoxicity control for CF NF-kB inhibitor project, cell-based, uHTS, fluorescence assay plates; KKLEB CF airway cells viability, ATPlite luminescence, overnight; active compounds read low; cells stimulated with P. aeruginosa culture filtrate; activity change (cytotoxicity), % at 5 µM; actives 0.36% (n = 360,000); AID 602141, 2011;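 active = corrected activity change at or below -50% at 5 µM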
HIF-2a block – HIF-2a reporter inhibitors, primary screen, luminescence, 786-0 RCC cells; 786-0 RCC cells HIF-2a reporter, luciferase luminescence, overnight; AID 624352, 2012; actives 0.72% (n = 360,000); inhibition, % at 18.8 µM;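 active = inhibition of the luminescence signal of 40% or more relative to plate controls, in a single-dose primary screen at 18.75 µM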
MITF TRPM1 inh – inhibitors of MITF-dependent TRPM1 promoter reporter, primary screen, cell-based, SK-MEL-5, single point, luciferase | SK-MEL-5 TRPM1 promoter luciferase, 24 h | inhibition, % at 12.5 µM | actives 0.83% (n = 330,000) | AID 488899, 2010;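 active = mean inhibition across replicates of 60% or more, whatever share of single replicates reaches that level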
CF NFkB block – inhibitors of PAF-induced NF-kB signaling, primary screen, cell-based, GFP fluorescence, uHTS. KKLEB NF-kB-GFP reporter, GFP fluorescence overnight. inhibition, % at 5 µM. actives 0.86% (n = 360,000);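 active = at least 50% inhibition at 5 µM, scaled per plate between neutral and stimulator controls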;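 note: PAF is a Pseudomonas aeruginosa culture filtrate used as stimulus; plate controls were PAF-stimulated DMSO wells for no effect and unstimulated DMSO wells for full effect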
ABHD5-PLIN5 inh – ABHD5-PLIN5 interaction inhibitors, primary screen, cell lysate, split luciferase complementation, luminescence; inhibition, % at 4 µM; actives 0.78% (n = 360,000); Perilipin-5 (Homo sapiens) + 1-acylglycerol-3-phosphate O-acyltransferase ABHD5 (Homo …; AID 602281, 2012; Split G. princeps luciferase complementation, 4 h;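 active = inhibition above the mean inhibition across every tested compound plus 3 SD, cut at about 22% in these data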;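 note: 0% = DMSO only wells and the 100% control is not disclosed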
Target sequence (Q00G26 whole entry, looked up): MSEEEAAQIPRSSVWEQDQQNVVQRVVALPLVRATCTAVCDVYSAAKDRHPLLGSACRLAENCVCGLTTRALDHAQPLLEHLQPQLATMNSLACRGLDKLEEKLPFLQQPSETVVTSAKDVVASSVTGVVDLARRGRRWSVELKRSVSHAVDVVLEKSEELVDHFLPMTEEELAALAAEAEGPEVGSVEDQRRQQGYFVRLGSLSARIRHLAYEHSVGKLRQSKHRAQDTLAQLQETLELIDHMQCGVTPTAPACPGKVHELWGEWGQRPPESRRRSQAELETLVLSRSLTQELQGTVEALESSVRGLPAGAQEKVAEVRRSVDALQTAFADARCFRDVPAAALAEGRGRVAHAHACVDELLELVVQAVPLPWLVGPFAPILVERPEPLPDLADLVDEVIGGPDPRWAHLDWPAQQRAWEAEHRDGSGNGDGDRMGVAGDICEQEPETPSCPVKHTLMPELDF
Target sequence (Q8WTS1 whole entry, looked up): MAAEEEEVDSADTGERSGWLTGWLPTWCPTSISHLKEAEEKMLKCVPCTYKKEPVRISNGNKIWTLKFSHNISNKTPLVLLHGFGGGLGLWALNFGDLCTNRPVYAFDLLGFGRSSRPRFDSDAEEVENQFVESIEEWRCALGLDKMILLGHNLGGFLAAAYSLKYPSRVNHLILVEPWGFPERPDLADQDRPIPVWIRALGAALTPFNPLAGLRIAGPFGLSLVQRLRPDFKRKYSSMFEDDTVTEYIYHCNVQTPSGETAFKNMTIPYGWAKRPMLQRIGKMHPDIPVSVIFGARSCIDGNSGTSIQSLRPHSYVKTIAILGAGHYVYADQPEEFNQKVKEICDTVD
Peg3 promoter – Peg3 promoter-driven luciferase inhibitors, primary screen, cell-based, HeLa, luciferase luminescence. actives 1.7% (n = 360,000). inhibition, % at 20 µM. AID 588405, 2011. HeLa PEG-Prom luciferase reporter, overnight;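 active = inhibition of at least 50% at 20 µM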
Starred values were filed as active, the others as inactive; x = no result shown. Rows were chosen to be rich in hits. Some 3.1% of all compounds tested hit in one or more screens of this group.

SMILES	KKLEB tox	HIF-2a block	MITF TRPM1 inh	CF NFkB block	ABHD5-PLIN5 inh	Peg3 promoter
CC1CCN(c2ccc3nnc(CCC(=O)NCCCOC(C)C)n3n2)CC1	-9	5	8	21	4	29
C(C#CCCCCCCCCC[n+]1ccccc1)#CCCCCCCCCC[n+]1ccccc1	-38	37	101*	53*	33*	105*
Cc1oc(-c2ccccc2)cc1C(=O)Nc1cccc(/C=C\C(=O)O)c1	6	0	-3	3	15	1
Nc1cc2nsnc2cc1Br	-1	24	70*	37	9	41
O=C1C(=O)N(c2nccs2)C(c2ccccc2)/C1=C(\O)c1ccc2c(c1)OCCO2 (centres undefined)	-13	-54	67*	37	0	18
COc1cc(NC(=O)COc2cc(O)c3c(c2)OC(C)(C)CC3=O)cc(OC)c1OC	-4	-74	72*	3	2	16
CC(C)c1ccc(OCC(=O)NNC(=S)NC(=O)c2ccco2)c(Br)c1	-11	-11	0	-12	-1	32
COc1ccc(C2(C(=O)Nc3ccc(C)cc3)CCOCC2)cc1	-5	18	7	3	1	9
C#CCOCCOCCOCCNc1nc(N2CCN(C(=O)CCCCCCCCCCNC(=O)[C@H](CO)n3cc(CCCSC)nn3)CC2)nc(N2CCN(C(=O)CCCCCCCCCCNC(=O)[C@H](CCCN=C(N)N)n3cc(C[C@@H](C)CC)nn3)CC2)n1	8	22	89*	20	70*	0
COc1ccc(-c2csc(/C(C#N)=C/Nc3ccc4c(c3)OCCO4)n2)cc1	-64*	3	13	62*	0	28
COc1cc(C(=O)N/N=C/c2sccc2C)cc(OC)c1OC	-10	20	50	52*	0	-8
O=C(N/N=C/c1cc(Cl)cc(Cl)c1O)c1ccncc1	2	21	64*	1	-1	43
Cc1c(NC(=O)C23CC4CC(CC(Br)(C4)C2)C3)c(=O)n(-c2ccccc2)n1C	-7	2	-6	10	-11	-8
Cc1nc2cc(N3CCOCC3)c(NC(=O)C3CC3)cc2c(=O)n1Cc1ccccc1	-8	8	-10	4	-5	-11
CN(C)CCCN(C(=O)COc1ccc(Cl)cc1)c1nc2c(F)cccc2s1	1	10	-3	4	2	8
COc1ccc(-c2cc(C(F)(F)F)nc(SCC(=O)N3CCOCC3)n2)cc1OC	-10	2	-7	16	-6	8
O=C(NCc1ccccc1)C1=C[C@H](c2ccc(C(F)(F)F)cc2)C[C@H](OCc2ccc(CO)cc2)O1	-17	-1	-7	0	0	16
CN(C)c1ccc(Sc2ccc3nc(N)nc(N)c3c2)cc1	-31	-4	x	24	11	105*
O=c1[nH]c(/C=C/c2ccccc2Cl)nc2ccccc12	-36	-184	-3	-22	-11	-59
C/C(=N\NS(=O)(=O)c1ccc(C(C)(C)C)cc1)c1ccccc1	-4	-3	12	-12	-5	-8
COC(=O)c1ccc(COc2ccccc2/C=C(\C#N)C(=O)Nc2c(C)cc(C)cc2C)cc1	-20	2	8	23	8	75*
NS(=O)(=O)c1ccc(CCNC(=O)COC(=O)c2nc(Cl)ccc2Cl)cc1	14	-6	1	-18	-4	5
N#Cc1c(NC(=O)/C=C/c2ccco2)sc2c1CCCC2	-52*	-302	5	62*	-2	-326
CN1CCN(c2cc3c(c4c2[nH]c2ccccc24)C(=O)CC(C)(C)C3)CC1	-30	-29	5	22	18	107*
O=C(COC(=O)/C=C/c1ccc(Br)o1)NCCCN1CCCC1=O	-1	14	1	-6	6	3
SMILES	KKLEB tox	HIF-2a block	MITF TRPM1 inh	CF NFkB block	ABHD5-PLIN5 inh	Peg3 promoter
Cc1ccc(NNC(=O)C(O)(c2cccc(C(F)(F)F)c2)c2cccc(C(F)(F)F)c2)cc1	6	6	6	-14	-21	67*
CCN1C(=O)c2cccc3c(S(=O)(=O)N(C(C)=O)c4ccc(OC(C)=O)cc4)ccc1c23	-1	-4	6	1	4	27
O=[N+]([O-])c1ccc2nc(NN=Cc3ccc(O)cc3)sc2c1	-6	-193	21	34	4	72*
CN(Cc1ccccc1)c1cc2c(c3c1ccn3C)C1CCC2O1 (centres undefined)	0	-5	x	7	-18	-33
O=C(Nc1cccc(O)c1)C(Cc1ccccc1)N1C(=O)c2cccc3cccc(c23)C1=O (centres undefined)	-22	23	-6	24	20	66*
CCCc1nc2ccccc2c(C(=O)OCC(=O)Nc2cccc(S(=O)(=O)N3CCOCC3)c2)c1CC	2	10	5	7	-3	53*
CC(NC(=O)COC(=O)c1cc(NS(=O)(=O)c2ccc(Cl)c([N+](=O)[O-])c2)ccc1O)C1CC2CCC1C2 (centres undefined)	4	84*	4	-16	0	96*
C[C@@H](NC(=O)c1ncn2c1c(=O)[nH]c1ccc(Br)cc12)c1ccccc1	8	7	x	-11	0	79*
COc1ccc(Br)cc1/C=C/C(=O)Nc1ccc2ccccc2c1	18	-90	-10	-31	-3	-62
Cc1ccc(CNC(=O)c2ccc(N3CCC4(CC3)CC(c3cccc(Br)c3)=NO4)c(NC(=O)c3ccc(Cl)c([N+](=O)[O-])c3)c2)cc1	0	-2	19	0	3	13
CC1=C(C(=O)Nc2cccc(C(=O)NC3CCCCC3C)c2)SCCO1 (centres undefined)	1	3	5	-11	-5	13
COc1cc(/C=N/NC(=O)c2ccc(CN3c4cccc5cccc(c45)S3(=O)=O)cc2)cc(OC)c1O	-80*	10	7	69*	-1	57*
O=C(/C=C/c1ccccc1)NC(NC(=S)Nc1ccc(Cl)cc1)C(Cl)(Cl)Cl (centres undefined)	-2	16	55	2	-23	38
CCCOc1ccc(C(=O)Nc2ccc(S(=O)(=O)NC3=NCCCCC3)cc2)cc1	-2	9	8	13	-6	-8
COc1ccc(Nc2ccnc3ccccc23)cc1	-5	-35	-3	34	12	-10
COCCN(C(=O)COC(=O)/C=C/c1ccc(Cl)c(Cl)c1)c1c(N)n(Cc2ccccc2)c(=O)[nH]c1=O	2	12	12	-5	2	5
CCCN(CCC)C1=CC(=[N+]2CCCC2)CC(C)(C)C1	3	10	73*	10	-1	-4
COc1ccc2c(c1)c(C(C)=O)c(C)n2-c1ccccc1	5	12	11	36	0	3
NC(=O)c1ccccc1N/C=C/C(=O)c1ccc(Cl)cc1Cl	-65*	-70	-35	-18	1	-136
C#CCSc1nc2sc3c(c2c(=O)n1C)CCC3	-9	-4	-17	0	5	-7
